According to PubChem BioAssay:
For some assays here: Entries with a potency or affinity are not part of this list. Activity calls are given as the source filed them. Unless noted, the rule behind the calls is not given here.

Legend:
[1] = antimalarial activity against Dd2 strain (AID 2302;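 active = growth inhibition above 50% at the single 2 µM test dose, taken to imply half-maximal potency below 2 µM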;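 note: 0% = DMSO untreated growth and 100% = chloroquine plus artemisinin killed control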); settings: P. falciparum Dd2 in RBCs, LDH growth readout, 72 h; at 2 µM; stronger effect = higher value
[2] = human hepatoma cell viability loss – ATP luminescence, cytotoxicity control for P. falciparum antimalarial project, primary screen (AID 2303;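 active = inhibition above 50%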;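 note: 0% = DMSO wells and 100% = digitonin-killed cells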); settings: HepG2 viability, 24-48 h, at 10 µM, stronger effect = higher value
[3] = target: L-lactate dehydrogenase (Plasmodium falciparum (isolate CDC / Honduras)) (UniProt Q27743); assay: PfLDH activity inhibition – cell lysate, 3D7 strain, counter-screen for P. falciparum growth inhibition project (AID 2304);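 note: 0% = vehicle and 100% = reference inhibitor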; settings: P. falciparum 3D7 crude extract, LDH APAD/NBT absorbance; at 2 µM; stronger effect = higher value
Sequence of L-lactate dehydrogenase (Plasmodium falciparum (isolate CDC / Honduras)) (Q27743 whole entry, looked up): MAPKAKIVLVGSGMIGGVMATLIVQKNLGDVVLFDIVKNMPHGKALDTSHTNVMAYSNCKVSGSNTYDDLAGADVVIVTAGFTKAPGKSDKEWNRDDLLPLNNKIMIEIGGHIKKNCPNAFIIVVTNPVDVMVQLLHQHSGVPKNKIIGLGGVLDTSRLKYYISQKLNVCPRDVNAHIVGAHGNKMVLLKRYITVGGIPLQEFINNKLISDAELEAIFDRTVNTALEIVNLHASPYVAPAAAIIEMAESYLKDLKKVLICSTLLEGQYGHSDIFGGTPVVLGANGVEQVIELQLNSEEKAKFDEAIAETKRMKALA

[4] = inhibition of 3D7 malaria parasite growth – strain 3D7 (AID 2306);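 note: 0% = DMSO wells and 100% = chloroquine plus artemisinin control wells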; settings: P. falciparum 3D7 erythrocytic growth, LDH absorbance, 72 h; at 2 µM; stronger effect = higher value
[5] = target: Calcium-dependent protein kinase 1 (Plasmodium falciparum (isolate 3D7)) (UniProt P62344); assay: PfCDPK1 kinase inhibitors, biochemical, TCAMS library (AID 1159585; cut-off not given, nearly all actives have IC50 up to about 0.98 µM;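 note: inhibitors leave more ATP so luminescence rises with inhibition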); settings: recombinant PfCDPK1, Kinase-Glo ATP depletion luminescence
Sequence of Calcium-dependent protein kinase 1 (Plasmodium falciparum (isolate 3D7)) (P62344 whole entry, looked up): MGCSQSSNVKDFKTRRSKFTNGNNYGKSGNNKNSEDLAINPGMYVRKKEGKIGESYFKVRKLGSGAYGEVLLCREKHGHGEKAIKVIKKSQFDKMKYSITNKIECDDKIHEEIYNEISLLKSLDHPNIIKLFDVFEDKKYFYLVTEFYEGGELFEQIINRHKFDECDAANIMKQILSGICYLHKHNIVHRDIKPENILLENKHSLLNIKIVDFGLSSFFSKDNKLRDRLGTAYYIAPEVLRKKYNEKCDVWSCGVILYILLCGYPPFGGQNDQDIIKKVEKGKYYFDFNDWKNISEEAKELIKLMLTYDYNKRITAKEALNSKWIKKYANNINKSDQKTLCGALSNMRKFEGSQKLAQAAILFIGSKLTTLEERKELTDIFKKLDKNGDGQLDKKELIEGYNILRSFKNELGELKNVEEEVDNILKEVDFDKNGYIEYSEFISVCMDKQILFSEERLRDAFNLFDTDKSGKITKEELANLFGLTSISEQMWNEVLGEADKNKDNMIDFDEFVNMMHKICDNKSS

[6] = target: Plasmodium falciparum protein kinase 6 (PK6, PF3D7_1337100) (UniProt Q8IDW1); assay: PfPK6 kinase inhibitors, biochemical, TCAMS library (AID 1159586); settings: recombinant PfPK6, Kinase-Glo ATP depletion luminescence
Sequence of Plasmodium falciparum protein kinase 6 (PK6, PF3D7_1337100) (Q8IDW1 1-305): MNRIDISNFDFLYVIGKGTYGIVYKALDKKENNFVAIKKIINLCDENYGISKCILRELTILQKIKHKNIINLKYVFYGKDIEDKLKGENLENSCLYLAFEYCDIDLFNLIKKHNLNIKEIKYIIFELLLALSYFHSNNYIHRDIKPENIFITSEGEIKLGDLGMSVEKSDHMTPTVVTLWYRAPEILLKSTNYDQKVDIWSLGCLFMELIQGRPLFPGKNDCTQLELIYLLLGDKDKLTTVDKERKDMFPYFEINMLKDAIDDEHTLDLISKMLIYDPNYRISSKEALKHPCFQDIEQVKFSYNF

[7] = target: Protein kinase 7 (PK7), Plasmodium falciparum 3D7 (PF3D7_0213400) (UniProt Q7YTF7); assay: inhibition of Plasmodium PK7 catalytic activity – biochemical, TCAMS antimalarial set, Kinase-Glo luminescence (AID 1159587); settings: recombinant PfPK7, Kinase-Glo ATP depletion luminescence
Sequence of Protein kinase 7 (PK7), Plasmodium falciparum 3D7 (PF3D7_0213400) (Q7YTF7 1-343): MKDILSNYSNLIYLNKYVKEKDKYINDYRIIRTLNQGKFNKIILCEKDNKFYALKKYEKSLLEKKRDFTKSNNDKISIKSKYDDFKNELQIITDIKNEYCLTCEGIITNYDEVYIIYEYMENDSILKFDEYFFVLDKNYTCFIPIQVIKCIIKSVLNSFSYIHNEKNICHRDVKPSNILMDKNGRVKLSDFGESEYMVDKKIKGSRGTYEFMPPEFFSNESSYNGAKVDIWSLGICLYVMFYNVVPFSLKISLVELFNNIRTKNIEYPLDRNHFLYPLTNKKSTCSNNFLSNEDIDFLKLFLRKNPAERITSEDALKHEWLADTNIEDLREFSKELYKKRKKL

[8] = target: Calcium-dependent protein kinase 4 (Plasmodium falciparum (isolate 3D7)) (UniProt Q8IBS5); assay: PfCDPK4 kinase inhibitors, biochemical, TCAMS library (AID 1159588; cut-off not given, nearly all actives have IC50 up to about 0.91 µM); settings: recombinant PfCDPK4, Kinase-Glo ATP depletion luminescence
Sequence of Calcium-dependent protein kinase 4 (Plasmodium falciparum (isolate 3D7)) (Q8IBS5 whole entry, looked up): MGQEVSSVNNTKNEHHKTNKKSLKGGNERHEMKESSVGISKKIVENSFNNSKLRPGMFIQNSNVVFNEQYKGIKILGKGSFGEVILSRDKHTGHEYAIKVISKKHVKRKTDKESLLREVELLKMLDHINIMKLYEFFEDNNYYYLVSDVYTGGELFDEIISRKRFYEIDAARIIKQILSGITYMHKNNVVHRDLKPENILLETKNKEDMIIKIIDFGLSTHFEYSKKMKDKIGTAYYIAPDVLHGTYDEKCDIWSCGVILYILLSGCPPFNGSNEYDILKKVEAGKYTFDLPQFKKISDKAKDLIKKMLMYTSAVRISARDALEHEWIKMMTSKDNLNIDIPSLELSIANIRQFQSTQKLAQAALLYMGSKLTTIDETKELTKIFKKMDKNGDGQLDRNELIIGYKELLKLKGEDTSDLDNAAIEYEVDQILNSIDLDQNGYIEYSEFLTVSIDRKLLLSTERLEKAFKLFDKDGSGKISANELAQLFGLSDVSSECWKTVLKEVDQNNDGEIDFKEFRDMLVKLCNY

CN1CCC(N2CCN(c3ccc4c(=O)nc(CCc5cccc(F)c5F)n(CC(=O)N(C)Cc5ccc(-c6ccc(C(F)(F)F)cc6)cc5)c4n3)CC2)CC1
inactive: inhibition [2] 15% | inhibition [3] 2% | outcome [5] | outcome [6] | outcome [7] | outcome [8]
active: growth inhibition [1] 99% | growth inhibition [4] 100%

Cc1cccc2[nH]c(-c3ccc(-c4cccc(CNCC5CCCO5)c4)cc3)nc12 (stereo not given)
active: growth inhibition [1] 50% | growth inhibition [4] 101%
inactive: inhibition [2] 18% | inhibition [3] -5% | outcome [5] | outcome [6] | outcome [7] | outcome [8]

CCOC(=O)CC[C@@H](NC(=O)c1ccc(NCc2ccc3ccc4nc(C)[nH]c(=O)c4c3c2)cc1F)C(=O)N[C@@H](Cc1c[nH]c2ccccc12)C(=O)OCC
inactive: inhibition [2] 45% | inhibition [3] 0% | outcome [5] | outcome [6] | outcome [7] | outcome [8]
active: growth inhibition [1] 77% | growth inhibition [4] 98%

Cc1ccc(/C=C/C(=O)NC2CCC(N3CCC(c4ccccc4C)CC3)CC2)cc1F (stereo not given)
active: inhibition [2] 51% | growth inhibition [4] 96%
inactive: growth inhibition [1] 18% | inhibition [3] 2% | outcome [5] | outcome [6] | outcome [7] | outcome [8]

C[C@H](Cc1ccc(OCCCCCCOc2ccc(C[C@@H](C)NC[C@H](O)c3cccc(Cl)c3)cc2)cc1)NC[C@H](O)c1cccc(Cl)c1
active: growth inhibition [1] 99% | inhibition [2] 99% | growth inhibition [4] 99%
inactive: inhibition [3] 3% | outcome [5] | outcome [6] | outcome [7] | outcome [8]

COc1ccc(/C=C/C(=O)N2CCc3cc4nccc(N5CCN6CCC[C@H]6C5)c4cc32)cc1
inactive: inhibition [2] -3% | inhibition [3] -9% | outcome [5] | outcome [6] | outcome [7] | outcome [8]
active: growth inhibition [1] 98% | growth inhibition [4] 100%

Cc1ccc(Oc2c(-c3ccccc3CN3CCCC3CN(C)C)cnn(C)c2=O)cn1 (stereo not given)
inactive: growth inhibition [1] 9% | inhibition [2] -1% | inhibition [3] -4% | outcome [5] | outcome [6] | outcome [7] | outcome [8]
active: growth inhibition [4] 88%

O=C(NC1CCC1)C1CCN(C(c2ccc(Cl)cc2)c2ccc(Cl)cc2)CC1
active: growth inhibition [1] 70% | growth inhibition [4] 95%
inactive: inhibition [2] 6% | inhibition [3] 8% | outcome [5] | outcome [6] | outcome [7] | outcome [8]

Cc1cccc2[nH]c(=O)c([N+](=O)[O-])c(O)c12
active: growth inhibition [4] 95%
inactive: growth inhibition [1] -2% | inhibition [2] -2% | inhibition [3] -2% | outcome [5] | outcome [6] | outcome [7] | outcome [8]

CCc1ccc(CN2CCC(CNC(=O)c3cc(-c4ccccc4Cl)cs3)C2)cc1 (stereo not given)
inactive: growth inhibition [1] 0% | inhibition [2] 14% | inhibition [3] -2% | outcome [5] | outcome [6] | outcome [7] | outcome [8]
active: growth inhibition [4] 98%

CCOC(=O)c1[nH]c2cc(Cl)cc(Cl)c2c1/C=C/C(=O)Nc1ccc(-c2cnc(NC(C)=O)[nH]2)cc1
inactive: inhibition [2] 45% | inhibition [3] -3% | outcome [5] | outcome [6] | outcome [7] | outcome [8]
active: growth inhibition [1] 65% | growth inhibition [4] 100%

Cc1nc(-c2ccc(-c3ccc(C(=O)Nc4ccc(-n5ccnc5)c(N5CCN(C)CC5)c4)cc3)c(C)c2)no1
active: growth inhibition [1] 100% | growth inhibition [4] 100%
inactive: inhibition [2] 34% | inhibition [3] 2% | outcome [5] | outcome [6] | outcome [7] | outcome [8]

CN(c1ccc(NC(=O)c2ccc(F)cc2)cc1)C1CCN(Cc2cccc(F)c2)C1 (stereo not given)
active: growth inhibition [1] 74% | growth inhibition [4] 81%
inactive: inhibition [2] 3% | inhibition [3] -2% | outcome [5] | outcome [6] | outcome [7] | outcome [8]

O=c1cc(NCCCNCc2scc(I)c2I)[nH]c2ccccc12
inactive: inhibition [2] -16% | inhibition [3] -1% | outcome [5] | outcome [6] | outcome [7] | outcome [8]
active: growth inhibition [1] 73% | growth inhibition [4] 100%

Clc1ncnc2ncn(Cc3cccc(Br)c3)c12
inactive: inhibition [2] -5% | inhibition [3] 3% | outcome [5] | outcome [6] | outcome [7] | outcome [8]
active: growth inhibition [1] 56% | growth inhibition [4] 91%

CC(C)N1CCN(C(=O)c2ccc(CN(C)CCCN3CCN(c4cccc(Cl)c4Cl)CC3)s2)CC1
inactive: growth inhibition [1] 35% | inhibition [3] 3% | outcome [5] | outcome [6] | outcome [7] | outcome [8]
active: inhibition [2] 74% | growth inhibition [4] 94%

Cc1nc(-c2nc(NCc3ccc4c(c3)OCO4)ncc2-c2ccsc2)sc1C
active: growth inhibition [1] 77% | growth inhibition [4] 97%
inactive: inhibition [2] 7% | inhibition [3] -6% | outcome [5] | outcome [6] | outcome [7] | outcome [8]

CCOc1ccc(N2C(N)=NC(N)=NC2(C)C)cc1
active: growth inhibition [4] 95%
inactive: growth inhibition [1] -2% | inhibition [2] 10% | inhibition [3] 0% | outcome [5] | outcome [6] | outcome [7] | outcome [8]

CCNc1cc(C(=O)N[C@@H](Cc2ccccc2)[C@H](O)CNC2(C)CCCCC2)cc(N2CCCCS2(=O)=O)c1
active: growth inhibition [1] 98% | growth inhibition [4] 100%
inactive: inhibition [2] 13% | inhibition [3] 2% | outcome [5] | outcome [6] | outcome [7] | outcome [8]

O=C(NC1CCN(CCN2CCc3ccccc3CC2)CC1)c1ccc(-c2ccc(C(F)(F)F)cc2)cc1
active: growth inhibition [4] 99%
inactive: growth inhibition [1] 43% | inhibition [2] 45% | inhibition [3] -4% | outcome [5] | outcome [6] | outcome [7] | outcome [8]

CCCCNC(=O)[C@H](CC1CCCCC1)NC(=O)c1ccc(O)c(-c2ccc(OC)cc2)c1
active: growth inhibition [4] 89%
inactive: growth inhibition [1] 12% | inhibition [2] -8% | inhibition [3] 5% | outcome [5] | outcome [6] | outcome [7] | outcome [8]

COc1cc(NC(=O)/C=C/c2ccccc2OC(F)(F)F)cc(OCCN2CCN(CCN3CCOCC3)CC2)c1
active: growth inhibition [4] 98%
inactive: growth inhibition [1] 25% | inhibition [2] 20% | inhibition [3] -1% | outcome [5] | outcome [6] | outcome [7] | outcome [8]

COC(=O)c1ccc(Nc2nccc(Nc3ccc(Oc4ccccc4)cc3)n2)cc1
active: growth inhibition [4] 93%
inactive: growth inhibition [1] 15% | inhibition [2] -10% | inhibition [3] 7% | outcome [5] | outcome [6] | outcome [7] | outcome [8]

Cc1c(C(=O)N2CCc3cc4nccc(N5CCN6CCC[C@H]6C5)c4cc32)cnn1-c1ccc(C#N)cc1
inactive: growth inhibition [1] 27% | inhibition [2] 0% | inhibition [3] -3% | outcome [5] | outcome [6] | outcome [7] | outcome [8]
active: growth inhibition [4] 90%

CN(C)Cc1cccc2[nH]c(-c3csc(Cc4cc(Cl)ccc4OCc4ccccc4)n3)nc12
inactive: inhibition [2] 14% | inhibition [3] -2% | outcome [5] | outcome [6] | outcome [7] | outcome [8]
active: growth inhibition [1] 77% | growth inhibition [4] 100%

CS(=O)(=O)NCCCNCc1cccc(-c2cccc(-c3nc4ccc(F)cc4[nH]3)c2)c1
active: growth inhibition [4] 100%
inactive: growth inhibition [1] 5% | inhibition [2] 4% | inhibition [3] -13% | outcome [5] | outcome [6] | outcome [7] | outcome [8]

COc1ccc(NC(=O)c2ccc(OCCCCCCCOc3ccc(C(=O)Nc4ccc(OC)c(N5CCN(C)CC5)c4)cc3)cc2)cc1N1CCN(C)CC1
active: growth inhibition [1] 91% | inhibition [2] 98% | growth inhibition [4] 96%
inactive: inhibition [3] -5% | outcome [5] | outcome [6] | outcome [7] | outcome [8]

Cc1ccc(C(C(=O)Nc2ccc(N3CCNCC3)c(Cl)c2)c2ccccc2)cc1 (stereo not given)
inactive: inhibition [2] 23% | inhibition [3] -2% | outcome [5] | outcome [6] | outcome [7] | outcome [8]
active: growth inhibition [1] 93% | growth inhibition [4] 97%

Cc1cc2nc(/N=C(\N)NC(=O)NC3CCCCC3)nc(C)c2cc1C
inactive: inhibition [2] 20% | inhibition [3] 2% | outcome [5] | outcome [6] | outcome [7] | outcome [8]
active: growth inhibition [1] 98% | growth inhibition [4] 94%

Cn1c(=N)n(CC(=O)OCc2ccc(OCc3ccccc3)cc2)c2ccccc21
inactive: inhibition [2] 5% | inhibition [3] -5% | outcome [5] | outcome [6] | outcome [7] | outcome [8]
active: growth inhibition [1] 74% | growth inhibition [4] 100%

CCCc1cc(NCC)nc(Nc2ccc(F)cc2)n1
active: growth inhibition [4] 86%
inactive: growth inhibition [1] 36% | inhibition [2] 16% | inhibition [3] -1% | outcome [5] | outcome [6] | outcome [7] | outcome [8]

O=C(Nc1cccc(-c2ccc(CN3CCC(O)CC3)cc2)c1)c1ccc(Cl)cc1
inactive: growth inhibition [1] 8% | inhibition [2] 46% | inhibition [3] 4% | outcome [5] | outcome [6] | outcome [7] | outcome [8]
active: growth inhibition [4] 95%

Cc1cccc2[nH]c(-c3ccc(-c4cccc(NC(=O)c5ccncc5)c4)cc3)nc12
active: growth inhibition [4] 98%
inactive: growth inhibition [1] 8% | inhibition [2] 46% | inhibition [3] -7% | outcome [5] | outcome [6] | outcome [7] | outcome [8]

Cc1ccc(F)c(OC2CCN(c3ccc(C(=O)NC4CC4)cn3)CC2)c1
inactive: inhibition [2] 10% | inhibition [3] -2% | outcome [5] | outcome [6] | outcome [7] | outcome [8]
active: growth inhibition [1] 72% | growth inhibition [4] 92%

CC(C)C[C@H](NC(=O)c1cc2ccccc2s1)C(=O)N[C@H]1CCN(Cc2ccc(OC3CCN(C)C3)c(Cl)c2)C1 (stereo not given in full)
active: growth inhibition [1] 65% | inhibition [2] 68% | growth inhibition [4] 97%
inactive: inhibition [3] 2% | outcome [5] | outcome [6] | outcome [7] | outcome [8]

CC(C)Nc1cc(C(=O)N[C@@H](Cc2ccccc2)[C@H](O)CNCc2cccc(C(F)(F)F)c2)c(F)c(N2CCCCS2(=O)=O)c1
active: growth inhibition [1] 78% | growth inhibition [4] 93%
inactive: inhibition [2] -5% | inhibition [3] -2% | outcome [5] | outcome [6] | outcome [7] | outcome [8]

Cc1ccc(N2C(=O)C3C(C2=O)[C@]2(c4ccccc4)C(=O)[C@@]3(c3ccccc3)C(c3ccccc3)=C2c2ccccc2)cc1 (stereo not given in full)
active: growth inhibition [1] 96% | growth inhibition [4] 92%
inactive: inhibition [2] 17% | inhibition [3] -2% | outcome [5] | outcome [6] | outcome [7] | outcome [8]

CCc1nonc1NC(=O)c1oc2c(C)c(C)ccc2c1C
inactive: inhibition [2] 1% | inhibition [3] -3% | outcome [5] | outcome [6] | outcome [7] | outcome [8]
active: growth inhibition [1] 64% | growth inhibition [4] 89%

COc1ccc(-c2cccc(NC(=O)c3cccc(Cl)c3)c2)cc1CN1CCN(C)CC1
inactive: growth inhibition [1] 48% | inhibition [2] 27% | inhibition [3] 1% | outcome [5] | outcome [6] | outcome [7] | outcome [8]
active: growth inhibition [4] 101%

Cc1ccc(CCC(C)NCC(O)c2cccc(Cl)c2)cc1 (stereo not given)
inactive: inhibition [2] 2% | inhibition [3] -4% | outcome [5] | outcome [6] | outcome [7] | outcome [8]
active: growth inhibition [1] 97% | growth inhibition [4] 97%
